Where “and” joins values, the source holds several entries; their conditions need not be identical. Identical values can stand only once. Results filed as inconclusive are left out. Entries that show only a call come without a potency. Where a structure was tested more than once in an assay, its records may differ in their call. Calls of active or inactive are those of the source. The call rests on the fitted dose curve; in most records, active means well fitted curve in the direction sought with a large enough effect; inconclusive means small, poorly fitted or top-dose-only effect, or another doubt; inactive means no such curve, though single readings can be large; an effect the other way counts as inactive or inconclusive. Where a SMILES comes first, the peptide text is derived from it. Bridges are numbered along the chain shown (N, C = ends). [ ]: non-standard residue; d: D form. The star is where a group is joined. AFC = O=c1cc(C(F)(F)F)c2ccc(N*)cc2o1; X1 = CCC(C)C(N)C1=NC(C(=O)*)CS1; dOrn = NCCC[C@@H](N)C(=O)O
How the values were obtained:
[1] = target: Glutathione peroxidase 1 (Homo sapiens) (UniProt P07203); experiment: Primary qHTS Assay for Inhibitors of Recombinant Selenoprotein Glutathione Peroxidase 1 (GPX1) (AID 1845191); conditions: recombinant GPX1, GR-coupled NADPH fluorescence, 15 min; series mostly up to 48.8 µM; further: nearly all actives have a fitted effect of over 65% in size; further: potency means the concentration at half of the fitted maximal effect
Method in brief: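 Recombinant GPX1 (10 nM final) was preincubated with compound for 30 min at room temperature, then reacted with 1 mM GSH, 0.5 mM CHP, 0.5 mM NADPH and 100 nM glutathione reductase; NADPH fluorescence (340/450 nm) was read at 0 and 15 min.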

[2] = target: Phospholipid hydroperoxide glutathione peroxidase GPX4 (Homo sapiens) (UniProt P36969); experiment: Primary qHTS Assay for Inhibitors of Recombinant Selenoprotein Glutathione Peroxidase 4 (GPX4) (AID 1845192); conditions: recombinant GPX4, GR-coupled NADPH fluorescence, 15 min; series mostly up to 50 µM; further: nearly all actives have a fitted effect of over 65% in size; further: potency means the concentration at half of the fitted maximal effect
Method in brief: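 GR-coupled readout: 100 nM GR, 1 mM GSH, 0.5 mM NADPH; NADPH fluorescence (ex 340/em 450 nm) read at t=0 and after 15 min RT. GPX4 200 nM, preincubated 30 min with compound; substrate 0.5 mM CHP.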

[3] = target: Luciferin 4-monooxygenase (Photinus pyralis) (UniProt P08659); experiment: Primary firefly luciferase (FLuc) qHTS assay for identification of artifact compounds. (AID 1845220); conditions: purified firefly luciferase, luminescence, 5 min; series mostly up to 54.1 µM; further: nearly all actives have a fitted effect of over 60% in size
Method in brief: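 In this counter-screen for luciferase artifacts, test compounds met substrate (10 uM each luciferin and ATP) before 10 nM enzyme started the reaction. Light output was measured 5 min later.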

[4] = Primary fluorescence-based thiol-reactive (MSTI) qHTS assay for identification of artifact compounds. (AID 1845221); conditions: MSTI thiol-reactivity probe, 1 h; series mostly up to 53.8 µM; further: nearly all actives have a fitted effect of over 65% in size; further: potency means the concentration at half of the fitted maximal effect;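 on activity change, negative = thiol reactive: thiol-reactive compounds lower the probe fluorescence signal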
Method in brief: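 MSTI probe at 4 uM final in 2% DMSO/PBS pH 7.4; compounds, 1 h at room temperature in dark. Fluorescence Ex/Em 525/598 nm, normalised to Acetyl-MSTI and MSTI, fitted to 4-parameter Hill.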

[5] = tested on: Nanoluciferase (engineered Oplophorus gracilirostris luciferase); experiment: Primary Nanoluciferase (NLuc) qHTS assay for identification of artifact compounds. (AID 1845222); conditions: NLuc-conditioned medium, Nano-Glo luminescence, 5 min; series mostly up to 54.1 µM;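 further: NLuc secreted into diluted conditioned medium of S16 cells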
Method in brief: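 Using secreted nanoluciferase in S16 culture medium (0.22 um filtered, 1:55 dilution), compounds were preincubated 15 min at RT. Signal was generated with Nano-Glo reagent (1:100) over 5 min.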

[6] = Primary redox qHTS assay for identification of artifact compounds. (AID 1845223); conditions: Amplex Red/HRP redox cycling with DTT, fluorescence; series mostly up to 53.8 µM; further: potency means the concentration at half of the fitted maximal effect
Method in brief: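 Amplex Red (25 uM) and HRP (250 mU/mL) in HBSS, with compounds for 15 min, then 250 uM DTT for 30 min, room temperature, dark. Fluorescence 525/598 nm read; normalized to DMSO and 10 uM DA3003; Hill fit.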

Glutathione peroxidase 1 (Homo sapiens), sequence (P07203 whole entry, looked up): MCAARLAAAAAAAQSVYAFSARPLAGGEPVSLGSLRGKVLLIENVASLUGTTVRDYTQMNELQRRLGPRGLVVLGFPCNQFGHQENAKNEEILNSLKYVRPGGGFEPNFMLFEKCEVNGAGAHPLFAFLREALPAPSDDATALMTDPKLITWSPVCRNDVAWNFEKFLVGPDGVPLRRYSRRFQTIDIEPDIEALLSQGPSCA
Phospholipid hydroperoxide glutathione peroxidase GPX4 (Homo sapiens), sequence (P36969 whole entry, looked up): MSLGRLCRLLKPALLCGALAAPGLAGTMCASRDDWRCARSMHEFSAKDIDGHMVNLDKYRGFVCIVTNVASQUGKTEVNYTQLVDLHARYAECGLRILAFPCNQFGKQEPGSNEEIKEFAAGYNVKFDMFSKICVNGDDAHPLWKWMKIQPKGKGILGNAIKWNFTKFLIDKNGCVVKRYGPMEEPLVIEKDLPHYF

Structure (SMILES)	Potency [1]	Potency [2]	Potency [3]	Potency [4]	Potency [5]	Potency [6]	activity change, negative = inhibition [3]	activity change, negative = thiol reactive [4]	activity, negative = inhibition [5]	redox activity (% of DA3003) [6]
O=c1ccn([C@@H]2O[C@H](CO)[C@@H](O)[C@H]2O)c(=O)[nH]1	inactive	inactive	inactive	inactive	inactive	inactive				
CC1(C)O[C@]23C[C@H]1C[C@H](OC(=O)c1ccoc1)[C@]2(C)[C@@H](OC(=O)c1ccoc1)CCC3(C)O (stereo not given in full)	inactive	inactive	inactive	inactive	inactive	inactive				
CC1CCC2(C(=O)OC3OC(CO)C(O)C(O)C3O)CCC3(C)C(=CCC4C5(C)CC(O)C(O)C(C)(C(=O)O)C5CCC43C)C2C1(C)O (stereo not given)	inactive	inactive	inactive	inactive	inactive	inactive				
CCC[C@@H]1C[C@@H](C(=O)N[C@@H]([C@H]2O[C@H](SC)[C@H](OP(=O)(O)O)[C@@H](O)[C@H]2O)[C@H](C)Cl)N(C)C1	inactive	inactive	inactive	inactive	inactive	inactive				
C=C(C)[C@H]1C[C@@H](O)C(=C)CC[C@@H](O)C(=C)[C@@H](O)C1	inactive	inactive	inactive	11.9 µM (active)	inactive	inactive				
C=CC(C)(C)O[C@@H]1O[C@H](CO[C@@H]2OC[C@](O)(CO)[C@H]2O)[C@@H](O)[C@H](O)[C@H]1O	inactive	inactive	inactive	inactive	inactive	inactive				
CC1CCC2(C)C(CC(O)C(O)C23CO3)C1(C)CCC1=CC(O)OC1=O (stereo not given)	inactive	inactive	inactive	inactive	inactive	inactive				
CC(=O)O[C@@H]1[C@H](O[C@@H]2OC[C@](O)(CO)[C@H]2O)[C@@H](O[C@@H]2O[C@@H](C)[C@H](O)[C@@H](O)[C@H]2O)[C@H](OC(=O)[C@]23CCC(C)(C)C[C@H]2C2=CCC4[C@@]5(C)C[C@H](O)[C@H](O[C@@H]6O[C@H](C(=O)O)[C@@H](O)[C@H](O)[C@H]6O)[C@@](C)(C(=O)O)C5CC[C@@]4(C)[C@]2(C)CC3)O[C@@H]1C (stereo not given in full)	inactive	inactive					3.99% [at 11.6 µM] (inactive)	279% [at 11.5 µM] (inactive)	2.83% [at 11.6 µM] (inactive)	2.26% [at 11.5 µM] (inactive)
CC1NC(=O)CNC(=O)C(C(C)C)NC(=O)C2CCCN2C(=O)C(C(C)C)NC(=O)C(Cc2c[nH]c3ccccc23)NC1=O (stereo not given) (cyclo(GAWVPV); configuration not given here)	inactive	inactive	inactive	inactive	inactive	inactive				
c1ccc(C(OC2CCN(CCCc3nn[nH]n3)CC2)c2ccccc2)cc1	inactive	inactive	inactive	inactive	inactive	inactive				
Cc1nc2c(-c3cnc(N)nc3)nc(N3CCOCC3)nc2n1C(C)C	inactive	inactive	inactive	inactive	inactive	inactive				
O=C(/C=C/c1ccc(O)c(O)c1)OCc1ccccc1O[C@@H]1O[C@H](CO)[C@@H](O)[C@H](O)[C@H]1O	inactive	inactive	inactive	0.922 µM (active)	inactive	inactive				
C[C@@H](Nc1cc(NS(=O)(=O)N2CCC2)nc(SCc2cccc(F)c2F)n1)[C@@H](O)CO	inactive	inactive	inactive	inactive	inactive	inactive				
CCOC(=O)[C@H]1O[C@@H]1C(=O)N[C@@H](CC(C)C)C(=O)NCCC(C)C	inactive	inactive	inactive	inactive	inactive	inactive				
CN(C)C/C=C/C(=O)Nc1ccc(C(=O)Nc2cccc(Nc3ncc(Cl)c(-c4c[nH]c5ccccc45)n3)c2)cc1	inactive	inactive	inactive	inactive	inactive	inactive				
CC(=O)N[C@@H](CC(C)C)C(=O)N[C@@H](CCC(=O)O)C(=O)N[C@@H](CCC(=O)O)C(=O)N[C@@H](CC(=O)O)C(=O)Nc1ccc2c(C(F)(F)F)cc(=O)oc2c1 (Ac-LEED-{AFC})	22.7 µM (active)	20.2 µM (active)	inactive	inactive	inactive	inactive				
COc1cc(/C=C/c2cc(O)cc(O[C@@H]3O[C@H](CO)[C@@H](O)[C@H](O)[C@H]3O)c2)ccc1O	inactive	inactive	inactive	inactive	inactive	inactive				
C=C1[C@@H]2CC[C@@]3(C)[C@H](c4ccoc4)OC(=O)C[C@]13O[C@H]1CC(=O)C(C)(C)[C@H](CC(=O)OC)[C@]12C	inactive	inactive	inactive	inactive	inactive	inactive				
CCCCNC(=O)[C@@H]1Cc2ccccc2N1C(=O)[C@@H](N)CC	inactive	inactive	inactive	inactive	inactive	inactive				

Structure (SMILES)	Potency [1]	Potency [2]	Potency [3]	Potency [4]	Potency [5]	Potency [6]	activity change, negative = inhibition [3]	activity change, negative = thiol reactive [4]	activity, negative = inhibition [5]	redox activity (% of DA3003) [6]
C=C1C(=O)OC2/C=C(\C)CC/C=C(\C(=O)O)CC/C=C(\C)CCC12 (stereo not given)	inactive	inactive	inactive	inactive	inactive	inactive				
CC(C)(OC1OC(CO)C(O)C(O)C1O)C1CCC(O)(CO)C2CC(O)C(C)(O)C2C1 (stereo not given)	inactive	inactive	inactive	inactive	inactive	inactive				
O=C(/C=C/c1ccccc1)OCC1=CC[C@@H]2C(C(=O)O)=CO[C@@H](O[C@@H]3O[C@H](CO)[C@@H](O)[C@H](O)[C@H]3O)[C@H]12	inactive	inactive	inactive	inactive	inactive	inactive				
CC1(C)CCCC2(C)C1C(O)C=C(CO)C2(O)C(=O)O (stereo not given)	inactive	inactive	inactive	inactive	inactive	inactive				
C=C1CCC2C(C)(C)CC(=O)CC2(C)C1CCC(C)CCOC(C)=O (stereo not given)	inactive	inactive	inactive	inactive		inactive				
COC(=O)CC[C@@H](C)[C@H]1CC[C@H]2[C@@H]3CC(=O)[C@H]4C[C@H](OC(C)=O)CC[C@]4(C)[C@H]3CC[C@]12C	inactive	inactive	inactive	inactive		inactive				
CCC(C)C(N)C1=NC(C(=O)N[C@@H](CC(C)C)C(=O)N[C@H](CCC(=O)O)C(=O)N[C@H](C(=O)N[C@H]2CCCCNC(=O)[C@H](CC(N)=O)NC(=O)[C@@H](CC(=O)O)NC(=O)[C@H](Cc3cnc[nH]3)NC(=O)[C@@H](Cc3ccccc3)NC(=O)[C@H]([C@@H](C)CC)NC(=O)[C@@H](CCCN)NC2=O)[C@@H](C)CC)CS1 (stereo not given in full) (X1-L[dE]IK[dOrn]I[dF]H[dD]N; lactam 4-C)	inactive	inactive	inactive	inactive		inactive				
Clc1ccc(CN[C@H]2CCN(c3ncc(Br)cn3)C2)c(Cl)c1	inactive	inactive	inactive	inactive	inactive	inactive				
Cc1nn(C)c2c1C(c1ccc(C(F)(F)F)cc1)C(C#N)=C(N)O2 (stereo not given)	inactive	inactive	inactive	6.7 µM (active)		4.23 µM (active)				
CC1=CCC2C(C)(CO)CCCC2(CO)C1CO (stereo not given)	inactive	inactive	inactive	13.4 µM (active)		inactive				
CC1CCC2(C(=O)OC3OC(CO)C(O)C(O)C3O)CCC3(C(=O)O)C(=CCC4C5(C)CCC(OC6OC(C)C(O)C(O)C6O)C(C)(C)C5CCC43C)C2C1C (stereo not given)	inactive	inactive	inactive	inactive	inactive	inactive				
COC1CCCC/C(C)=C/C2C=C(C)C(C)C3C(CC(C)C)NC(=O)C23C(=O)C1 (stereo not given)	inactive	inactive	inactive	inactive		inactive				
COc1cc([C@H]2OC[C@@H]3[C@@H](c4ccc(O[C@@H]5O[C@H](CO)[C@@H](O)[C@H](O)[C@H]5O)c(OC)c4)OC[C@]23O)ccc1O	inactive	inactive	inactive	inactive		inactive				
CC/C=C/CC1=C(CCCCCCCC(=O)O)CCC1=O	inactive	inactive	inactive	inactive		inactive				
O=C(O)C[C@H](O)C[C@H](O)/C=C/c1c(C2CC2)nc2ccccc2c1-c1ccc(F)cc1	inactive	inactive and 22.4 µM (active)	inactive	inactive		inactive				
CC1=C(CC(=O)O)c2cc(F)ccc2C1=Cc1ccc(S(C)(=O)=O)cc1	inactive	inactive	inactive	inactive		inactive				
C[C@H]1[C@H](C)CC[C@]2(C(=O)O)CC[C@]3(C(=O)O)C(=CCC4[C@@]5(C)CC[C@H](O[C@@H]6O[C@H](C)[C@@H](O)[C@H](O)[C@H]6O)C(C)(C)C5CC[C@]43C)[C@H]12 (stereo not given in full)	inactive	inactive	inactive	inactive		inactive				
Cc1ncc([N+](=O)[O-])n1CC(O)CN1CCOCC1 (stereo not given)	inactive	inactive	inactive	inactive		inactive				
CCc1cc2c(=O)c(-c3nc4ccccc4s3)coc2c(CN2CCCCC2)c1O	11.1 µM (active)	inactive	inactive	inactive		inactive				
